Test results taken from PubChem BioAssay AID1159580 (chemical genetic matrix, 2015).
Values joined by “and” are separate entries in the source; they are usually repeats but may differ in a detail not shown here. Identical values can stand only once. The campaign covered roughly 5,500 compounds. About 2,000 (36%) were called active. Inconclusive results (about 18%) are left out. Rule as the data show it: active = normalized growth mostly below about 0.91 (no sharp cut-off); inconclusive = no clear call, values can overlap the other calls; inactive = mostly above about 0.92. Some of the results follow.

Assay: chemical genetic growth profiling, strain panel (AID 1159580);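 also: tested at 20 µM; growth read once vehicle control cultures reached saturation at 30 °C; 1 = growth at the plate median or of vehicle wells; lower values mean less growth of the strain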
Conditions: S. cerevisiae deletion strains, growth OD

Measured: normalized growth

C[C@]12CCC(=O)C=C1CCC1C2[C@@H](O)C[C@@]2(C)C1CC[C@]2(O)C(=O)CO (stereo partly drawn)
inactive: locus YAL013W, strain DEP1, active compounds read low 1.02 | locus YAL021C, strain ccr4, active compounds read low 0.984 | locus YAL026C, strain drs2, active compounds read low 0.994 | locus YAL030W, strain snc1, active compounds read low 1.01 | locus YBL061C, strain skt5, active compounds read low 0.987 | locus YBR009C, strain hhf1, active compounds read low 1 | locus YBR021W, strain FUR4, active compounds read low 1.01 | locus YBR023C, strain chs3, active compounds read low 0.979 | locus YBR171W, strain sec66, active compounds read low 0.975 | locus YBR229C, strain ROT2, active compounds read low 1.02 | locus YBR231C, strain swc5, active compounds read low 1 | locus YBR279W, strain paf1, active compounds read low 0.98 | locus YCL011C, strain gbp2, active compounds read low 0.979 | locus YCL016C, strain dcc1, active compounds read low 0.971 | locus YCL029C, strain bik1, active compounds read low 0.995 | locus YCL069W, strain vba3, active compounds read low 1 | locus YCR088W, strain abp1, active compounds read low 0.993 | locus YDL005C, strain med2, active compounds read low 0.99 | locus YDL035C, strain GPR1, active compounds read low 1.02 | locus YDL040C, strain nat1, active compounds read low 1.01 | locus YDL074C, strain BRE1, active compounds read low 1.02 | locus YDL101C, strain DUN1, active compounds read low 1.02 | locus YDL185W, strain tfp1, active compounds read low 1 | locus YDL192W, strain arf1, active compounds read low 0.99 | locus YDR001C, strain nth1, active compounds read low 1 | locus YDR069C, strain doa4, active compounds read low 0.993 | locus YDR101C, strain arx1, active compounds read low 0.974 | locus YDR137W, strain rgp1, active compounds read low 1.01 | locus YDR159W, strain sac3, active compounds read low 0.948 | locus YDR162C, strain NBP2, active compounds read low 1.02 | locus YDR195W, strain ref2 0.974 | locus YDR297W, strain sur2, active compounds read low 1 | locus YDR318W, strain mcm21, active compounds read low 1 | locus YDR334W, strain swr1, active compounds read low 0.981 | locus YDR335W, strain msn5, active compounds read low 0.987 | locus YDR388W, active compounds read low 0.991 | locus YDR392W, strain spt3, active compounds read low 0.899 | locus YDR502C, strain sam2, active compounds read low 1.01 | locus YEL003W, strain gim4, active compounds read low 1.01 | locus YEL037C, strain rad23, active compounds read low 1 | locus YEL061C, strain CIN8 (second series), active compounds read low 0.991 | locus YEL061C, strain CIN8, active compounds read low 1.01 | locus YER015W, strain faa2, active compounds read low 0.996 | locus YER016W, strain bim1, active compounds read low 0.99 | locus YER110C, active compounds read low 0.989 | locus YER111C, strain swi4, active compounds read low 0.981 | locus YER155C, strain BEM2 (second series), active compounds read low 1.01 | locus YER155C, strain BEM2, active compounds read low 1.01 | locus YER167W, strain BCK2, active compounds read low 1.01 | locus YFR010W, strain ubp6, active compounds read low 1.01 | locus YGL078C, strain dbp3, active compounds read low 0.984 | locus YGL086W, strain mad1, active compounds read low 0.988 | locus YGL167C, strain pmr1, active compounds read low 0.987 | locus YGL173C, strain kem1, active compounds read low 0.975 | locus YGL227W, strain vid30, active compounds read low 0.981 | locus YGL240W, strain doc1, active compounds read low 0.971 | locus YGL248W, strain PDE1, active compounds read low 1.02 | locus YGL253W, strain hxk2, active compounds read low 0.99 | locus YGR078C, strain PAC10, active compounds read low 1.03 | locus YGR135W, strain pre9, active compounds read low 1.01 | locus YGR229C, strain SMI1, active compounds read low 1.02 | locus YGR252W, strain gcn5, active compounds read low 1.02 | locus YHR013C, strain ard1, active compounds read low 0.969 | locus YHR027C, strain rpn1, active compounds read low 1.01 | locus YHR030C, strain SLT2, active compounds read low 1.01 and 0.975 | locus YHR079C, strain IRE1 (second series), active compounds read low 0.997 | locus YHR079C, strain IRE1, active compounds read low 0.99 | locus YHR094C, strain hxt1, active compounds read low 0.988 | locus YHR129C, strain ARP1, active compounds read low 1.02 | locus YHR142W, strain chs7, active compounds read low 0.999 | locus YHR200W, strain rpn10, active compounds read low 1.01 | locus YIL066C, strain RNR3, active compounds read low 1.02 | locus YIL073C, strain SPO22, active compounds read low 1.02 | locus YIL125W, strain kgd1, active compounds read low 0.997 | locus YIR030C, strain dcg1, active compounds read low 0.994 | locus YJL092W, strain hpr5, active compounds read low 0.995 | locus YJL095W, strain BCK1 (second series), active compounds read low 1 | locus YJL095W, strain BCK1, active compounds read low 1.04 and 0.981 | locus YJL115W, strain asf1, active compounds read low 0.992 | locus YJL129C, strain trk1, active compounds read low 0.97 | locus YJL134W, strain LCB3, active compounds read low 1.01 | locus YJL154C, strain vps35, active compounds read low 0.991 | locus YJL164C, strain tpk1, active compounds read low 1 | locus YJL166W, strain qcr8, active compounds read low 1.02 | locus YJL168C, strain set2, active compounds read low 0.999 | locus YJL187C, strain SWE1 (second series), active compounds read low 1.02 | locus YJR043C, strain POL32, active compounds read low 1.03 | locus YJR066W, strain TOR1, active compounds read low 0.922
